Reference: ChEMBL document CHEMBL4513216, “Probing the Open Global Health Chemical Diversity Library for Multistage-Active Starting Points for Next-Generation Antimalarials” (ACS Infect Dis, 2020)
Screen size: about 69,000 compounds; about 8,600 (12%) showed an effect of 50% or more. The full list was thinned out, with strong results kept by preference.

Each molecule was assayed on Plasmodium berghei (assay: Screen against P. berghei liver stage (PbLuc), transformed with Luciferase, at 10uM). Settings: tested at 10 uM.
Format: functional, HepG2

| Structure (SMILES) | INHIBITION [%] |
| --- | --- |
| CN(c1nccc(-c2cnc3sccn3c2=O)n1)C1CCCCC1 | 18.9 |
| C[C@]1(O)CCN(Cc2cccnc2)C[C@@H]1Oc1cccc(F)c1 | 44.1 |
| COCCCN1CCC(C(=O)c2cc(F)ccc2F)CC1 | 56.4 |
| CC(C)COC1CC2(CCN(C(=O)Cc3ccccn3)CC2)C1 | 64.7 |
| Cc1nn(C)c(N2CCOCC2)c1CNCc1cscn1 | 27.0165 |
| CCC=C(C)C(=O)NCc1ccc(OC)nc1 | -0.514 |
| Cc1ncsc1C(=O)N1CCC(c2ccc3c(NC(C)C)n[nH]c3n2)C1 (stereo unspecified) | -3.94 |
| CNC(=O)[C@H]1C[C@H]2CN(Cc3cccc(C)c3)C[C@@H]1O2 | 57.3 |
| CC(=O)N1N=C(c2ccccc2)OC1C(=O)N(C)Cc1ccccc1 (stereo unspecified) | 24.3 |
| Cc1ccnc(C2(C)CCCN2S(=O)(=O)c2cccnc2)n1 (stereo unspecified) | 21.2 |
| Cc1cncnc1C1CCN(CC(N)=O)CC1 | -16.9 |
| Cc1cnc(NCCCN2CCc3ccccc32)nc1 | -15.4 |
| CC(C)c1nnc(NC(=O)CCC(=O)NCC2CCCO2)s1 (stereo unspecified) | 52.5 |
| Cc1ccc(C(=O)N2CCN3C[C@H](Oc4cccnc4)C[C@H]3C2)cn1 | 39.3 |
| Cc1nc(C)n(CC2CCCN(CC3CCCCC3)C2)n1 (stereo unspecified) | 15.6 |
| CCOc1cc2c(cc1CNC(Cc1cccs1)c1nccs1)OCO2 (stereo unspecified) | 52 |
| CCCn1nc(C)c2c(C(F)F)cc(=O)n(CC(=O)O)c21 | -7.59 |
| COc1ccc(OC)c(C2CCN(C(=O)C3CCC(O)CC3)C2)c1 (stereo unspecified) | 25.5 |
| Cc1c2c(C(F)F)cc(SCC(=O)O)nc2nn1C | 15.9 |
| COc1ccc(CN(C(=O)C2CCCO2)c2ccncc2)cc1 (stereo unspecified) | 27.5 |
| CCN1Cc2nccn2CC(COCc2csc(C)n2)C1 (stereo unspecified) | 8.66 |
| CC(=O)N1CCCN(C(=O)NC(C)c2ccc(C)o2)CC1 (stereo unspecified) | 11.3 |

| Structure (SMILES) | INHIBITION [%] |
| --- | --- |
| O=C(COC1CCCCC1)NS(=O)(=O)c1ccc2c(c1)OCCCO2 | 10 |
| CNC(=O)c1nc(CC(=O)Nc2ccc3cc[nH]c3c2)no1 | 30.5 |
| CCNC(=O)N1CCc2ccc(NC(=O)NCc3ccsc3)cc21 | 47 |
| COCC(=O)N1CCOC2(CCCN(c3cnccn3)C2)C1 (stereo unspecified) | 52.3 |
| Cn1c(CN2CCCC(c3noc(C4CC4)n3)C2)cc(=O)n(C)c1=O (stereo unspecified) | -50.5 |
| COc1ccc(F)cc1CN1CCCC(c2cc(C(N)=O)[nH]n2)C1 (stereo unspecified) | -2.42 |
| Cc1cc(C)cc(CN2CCN(Cc3cccc(CCN)c3)CC2=O)c1 | 67.7 |
| CCN(Cc1nc2c(cnn2C)c(=O)[nH]1)c1ccc(F)cc1 | 29.7 |
| O=C(c1ccnnc1)N1C[C@H](OCc2ccccn2)[C@H]2COC[C@H]21 | 5.67 |
| O=C(c1ccncc1)N1CC[C@@H]2CN(C3CCOCC3)CCO[C@@H]2C1 | 23.1 |
| O=S(=O)(C1CC1)N1CCc2ncnc(N3CCCC3)c2CC1 | -17.7 |
| COc1ccccc1CN1C(=O)O[C@@H]2CN(C(C)C)C[C@@H]21 | 79.5 |
| Clc1cc(CN2CCCC2Cn2cncn2)c2ncccc2c1 (stereo unspecified) | 22.9 |
| CNc1ncc(CN(C)Cc2cc(O)c3cc(F)ccc3n2)cn1 | 40.9 |
| CC(Nc1cccc(CN2CCOC2=O)c1)C(=O)Nc1ccccc1 (stereo unspecified) | 35.4 |
| CNc1ncc(CN(C)c2ncnc3onc(C)c23)cn1 | 62.9 |
| CN(C)C(C(=O)N1CCCC1)c1ccccc1F (stereo unspecified) | 29.7 |
| Cc1cnn(CC2CCCN2Cc2cc(C)no2)c1 (stereo unspecified) | 22.265 |
| Cn1ccc(C(=O)NCc2ccc(CN3CCCC3)cc2)cc1=O | -2.19 |
| Cc1ccoc1C(=O)N1CCOCC2(CCN(c3ncccn3)C2)C1 (stereo unspecified) | -19.9 |
| Cc1cc(C(=O)NC(C)CC(=O)c2cccs2)n(C)n1 (stereo unspecified) | -18.8 |
| c1ccc(CN2CCOCC3(CCN(C4CCOCC4)C3)C2)cc1 (stereo unspecified) | 50 |

| Structure (SMILES) | INHIBITION [%] |
| --- | --- |
| CNC(=O)Nc1cc(-c2ccc(Br)cc2)nn1CCO | -4.74 |
| c1cnn(-c2ccc(CCNC3CCN(C4CC4)C3)cc2)c1 (stereo unspecified) | 14.2 |
| Cc1nsc(NC(=O)N2CCc3sccc3C2)n1 | 24.1 |
| COc1ncc(NCc2ccc(C#N)cc2)cc1C(N)=O | 8.12 |
| Cc1ccncc1-n1cc(CCO)cn1 | 0.546 |
| Cn1nnc(NCc2ccc(-c3ccc(Br)cc3)o2)n1 | 0.868 |
| O=C1CC2(CCN(Cc3ccncc3)C2)CN1c1ccc2c(c1)OCO2 (stereo unspecified) | 31.1 |
| CC(C)Cc1cc(NC(=O)c2ccccn2)n(C)n1 | 37.4 |
| CC1CCN(CCCNC(=O)NC(C)c2nncn2C)CC1 (stereo unspecified) | 52.3 |
| CN(CCS(=O)(=O)c1cc(Cl)ccc1Cl)CC(N)=O | 10.6 |
| CC(C)c1nc(CN(C)C2CCN(CCc3ccncc3)C2)no1 (stereo unspecified) | -16 |
| Cc1nn(C)c(C)c1CC(=O)NCc1ccnc(OC2CCCC2)c1 | 25.3 |
| Cc1nc(C(=O)N2CC[C@@]3(C[C@@H](NS(C)(=O)=O)CCO3)C2)cs1 | 62.5 |
| COCC(=O)N1CCC(c2c(C(=O)N(C)C)sc3ncccc23)C1 (stereo unspecified) | 9.54 |
| O=S(=O)(c1cnccc1N1CCN(CCO)CC1)N1CCCCC1 | 8.38 |
| O=S(=O)(NCC1COCc2c(-c3ccncc3)nnn2C1)C1CC1 (stereo unspecified) | 18.3 |
| CCOc1ccnc(NCc2nc(C)cc(=O)[nH]2)n1 | 27.8 |
| CC(NCc1cnc(C2CCC2)s1)c1ccc(-n2cncn2)cc1 (stereo unspecified) | 61.4 |
| CC(C(=O)Nc1ccc(N2CCCCC2)nc1)n1cncn1 (stereo unspecified) | 28.8 |
| CSc1ncccc1C(=O)N1C[C@@H]2CC[C@H]1CN(c1ncccn1)C2 | 15.1 |
| CC(C)Nc1cccc(CNC(=O)N2CCC[C@@H]2CO)c1 | 52.2 |
| Cc1ccccc1C1(CNC(=O)NCCc2nnc3n2CCC3)CC1 | -25.3 |

| Structure (SMILES) | INHIBITION [%] |
| --- | --- |
| Cc1ccsc1C(=O)N1Cc2ccccc2C2(CCN(C)CC2)C1 | 53.5 |
| Cc1ncsc1C(=O)N1CCCC1c1c(C)nn(C)c1C (stereo unspecified) | 16.6 |
| CN(CCn1cncc1-c1cnc(N2CCOCC2)nc1)C1CCCC1 | -11.05 |
| CN(Cc1cnn(C)c1)C(=O)NCc1nnc2n1CCC2 | -22.6 |
| CCOc1nc2cnccc2n(CC(=O)NCc2ccc(C)cc2)c1=O | 53.1 |
| CC(C)c1noc(CNC2CCCN(Cc3noc(C4CC4)n3)C2)n1 (stereo unspecified) | -42.1 |
| Fc1ccc(CN2CCc3ncnc(C4CC4)c3CC2)cc1 | 39.5 |
| CCCNC(=O)c1ncn2c1CN(CC(C)C)S(=O)(=O)c1ccccc1-2 | 57.9 |
| CSc1[nH]nc(NC(=O)c2cccnc2)c1C#N | -35.5 |
| COc1c(C)cnc(CN2CCC(N(C)C(C)C(N)=O)CC2)c1C (stereo unspecified) | 90 |
| COCC(=O)NCc1cc(=O)n2c(n1)CN(Cc1ccoc1)CCC2 | 36.9 |
| O=C(Cc1ccc2c(c1)CCC2)N1CCCC1Cn1cccn1 (stereo unspecified) | 2.79 |
| CCOCCC(=O)N1CCN(CC(C)O)CC1 (stereo unspecified) | 29.4 |
| CC(C(=O)Nc1ccc(C#N)cc1)N1CCc2ccccc21 (stereo unspecified) | -45.2 |
| CC(=O)NCCNC(=O)c1cc(COc2ccccc2)[nH]n1 | -3.83 |
| Cc1cc(C)nc(C2CCN(C3CCOCC3)C2)n1 (stereo unspecified) | -10.4 |
| CNC(=O)c1sc2ccccc2c1C1CCN(c2nc(C)cc(C)n2)C1 (stereo unspecified) | 0.696 |
| c1cc(-c2nc3c(c(NCCn4ccnn4)n2)CCNCC3)ccn1 | 72.1 |
| COc1ccc(S(=O)(=O)N2CCOC(C)(C(N)=O)C2)cc1 (stereo unspecified) | -2.605 |
| CC(NC(=O)NCCCn1cncn1)c1ccc(C#N)cc1 (stereo unspecified) | 24.75 |
| Cc1nnc(CNC(=O)C2CSCCC(=O)N2)o1 (stereo unspecified) | -5.22 |
| FC1(F)CCN(Cc2cccnc2)CC12CCN(c1cnccn1)C2 (stereo unspecified) | -20.1 |

| Structure (SMILES) | INHIBITION [%] |
| --- | --- |
| CCn1nc(C)c2ncnc(N(C)Cc3ccco3)c21 | 52.4 |
| CCCC(=O)N1CCN(CC(O)COCC)CC1 (stereo unspecified) | -2.53 |
| NC(=O)N1CCC2(CC1)CN(Cc1cccnc1)C(=O)CO2 | 2.4 |
| COc1cc(C(=O)NCC2CCCO2)nc2c(C)cc(F)cc12 (stereo unspecified) | -14.8 |
| Cc1cccc2c1cnn2CCCNC(=O)C(C)C | 0.139 |
| CC(Cn1cccn1)NC(=O)N1CCN(Cc2cccnc2)CC1 (stereo unspecified) | 74.6 |
| CC(=O)N1N=C(COc2ccc(Cl)cc2)OC1c1ccccc1 (stereo unspecified) | 68.9 |
| COc1cccc(C(CO)NC(=O)Cc2ccc(F)c(Br)c2)c1 (stereo unspecified) | 22.6 |
| Cc1ccccc1Cn1cnc2oc(C)c(C(=O)O)c2c1=O | 0.348 |
| CCCn1cc(C(=O)NCc2nnc(-c3ccc(C)nc3)o2)c(C)n1 | 14.6 |
| O=C(c1cscn1)N1CCc2ncnc(-c3ccncc3)c2CC1 | -7.24 |
| Cc1cccc(CN2CC3(CCN(S(=O)(=O)C4CC4)CC3)OCC2=O)n1 | 7.53 |
| COc1cc(N2C[C@H](C(=O)NC3CC3)[C@@H]3CCO[C@@H]3C2)ncn1 | 12.7 |
| Cc1ccc(N2C[C@@H]3CN(Cc4csc(C)n4)CCO[C@@H]3C2)nn1 | 42.6 |
| Cc1cnn(CC2CN(CC(=O)Nc3cc(C)no3)CCO2)c1 (stereo unspecified) | -103.725 |
| Cn1cc(Cl)c(C(=O)N2CCc3nc4sccc4c(=O)n3CC2)n1 | -9.32 |
| CCCN1C[C@@H]2CC[C@H]1CN(c1nnc(C(C)C)s1)C2 | -11.9 |
| COCCN1CC[C@]2(CN(C(=O)c3cccs3)C[C@H]2C)C1=O | 22.4 |
